Source: PubChem BioAssay (EPA / NIEHS)
The source made the active and inactive calls. The calls were made as follows: active = hit-call score of the fitted dose curve at least 0.9, where 1 is the maximum; inactive = score below 0.9.

Legend:
Details in all cases: mRNA level, 48 h; actives raise or lower the signal
CYP4A11 (gene 1579) = assay: LTEA_HepaRG_CYP4A11: Life Technologies and Expression Analysis (LTEA) Assay for CYP4A11 using HepaRG (AID 2283486)
Outline: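 Differentiated HepaRG cells, 48 h after plating, exposed in duplicate for 48 h to 8 half-log concentrations up to 100 uM in 0.5% DMSO in serum-free induction medium. CYP4A11 mRNA measured by TaqMan qRT-PCR, normalized to ACTB, GAPDH and POLR2A.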

[1] = read-out: Cytochrome P450 3A4 (Homo sapiens) (UniProt P08684); assay: LTEA_HepaRG_CYP3A4: Life Technologies and Expression Analysis (LTEA) Assay for CYP3A4 using HepaRG (AID 2283487)
Outline: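 Differentiated HepaRG cells, plated 48 h, then dosed 48 h in serum-free induction medium with 0.5% DMSO, 8 half-log concentrations up to 100 uM, duplicate. CYP3A4 mRNA by qRT-PCR, normalized to ACTB/GAPDH/POLR2A; bidirectional fit versus DMSO.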

[2] = read-out: DNA damage-inducible transcript 3 (DDIT3), DDIT3 (gene 1649); assay: LTEA_HepaRG_DDIT3: Life Technologies and Expression Analysis (LTEA) Assay for DNA damage-inducible transcript 3 (DDIT3) using HepaRG (AID 2283488)
Outline: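 DDIT3 transcript was quantified by qRT-PCR with ACTB/GAPDH/POLR2A normalization after 48 h chemical treatment of differentiated HepaRG cells in 0.5% DMSO. Dosing was eight-point, half-log, top 100 uM, duplicate wells. Curves fitted bidirectionally versus DMSO.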

[3] = read-out: Pro-epidermal growth factor (Homo sapiens) (UniProt P01133); assay: LTEA_HepaRG_EGF: Life Technologies and Expression Analysis (LTEA) Assay for Epidermal growth factor (EGF) using HepaRG (AID 2283489)
Outline: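 HepaRG cells (~100,000/well, 48 h pre-culture) exposed in duplicate for 48 h in serum-free induction medium to 8 half-log concentrations up to 100 uM in 0.5% DMSO. EGF mRNA by qRT-PCR, normalized to ACTB/GAPDH/POLR2A; bidirectional fit versus DMSO.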

[4] = read-out: Early growth response protein 1 (EGR1) transcription factor, EGR1 (gene 1958); assay: LTEA_HepaRG_EGR1: Life Technologies and Expression Analysis (LTEA) Assay for Early growth response protein 1 (EGR1) transcription factor using HepaRG (AID 2283490)
Outline: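 EGR1 expression change in human HepaRG after 48 h chemical exposure, assessed by housekeeping-normalized qRT-PCR; concentration-response up to 100 uM, fitted in both directions against DMSO controls.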

[5] = read-out: Ezrin (EZR), EZR (gene 7430); assay: LTEA_HepaRG_EZR: Life Technologies and Expression Analysis (LTEA) Assay for Ezrin (EZR) using HepaRG (AID 2283491)
Outline: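 EZR transcript levels came from Fluidigm qRT-PCR and were normalized to three housekeeping genes after 48 h chemical exposure of HepaRG cells. Dosing used an 8-point half-log series with a 100 uM top concentration in 0.5% DMSO, tested in duplicate; both directions were fitted versus vehicle.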

CYP3A5 (gene 1577) = assay: LTEA_HepaRG_CYP3A5: Life Technologies and Expression Analysis (LTEA) Assay for CYP3A5 using HepaRG (AID 2283493)
Outline: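 mRNA levels were quantified by qRT-PCR on Fluidigm arrays and normalized to three housekeeping genes. Differentiated HepaRG cells received 48 h exposure (top 100 uM, half-log steps, 0.5% DMSO vehicle, duplicate); bidirectional fitting versus DMSO.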

[6] = read-out: Fatty Acid-Binding Protein 1 (FABP1), FABP1 (gene 2168); assay: LTEA_HepaRG_FABP1: Life Technologies and Expression Analysis (LTEA) Assay for Fatty Acid-Binding Protein 1 (FABP1) using HepaRG (AID 2283494)
Outline: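 Values reflect bidirectional concentration-response fitting of FABP1 mRNA change against 0.5% DMSO controls. Human HepaRG cultures received eight half-log doses (top 100 uM) for 48 h; expression quantified by TaqMan qRT-PCR with housekeeping-gene normalization.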

[7] = read-out: Cytochrome P450 4A22 (Homo sapiens) (UniProt Q5TCH4); assay: LTEA_HepaRG_CYP4A22: Life Technologies and Expression Analysis (LTEA) Assay for Cytochrome P450 4A22 (CYP4A22) using HepaRG (AID 2283495)
Outline: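 Differentiated HepaRG cells in serum-free induction medium exposed 48 h in duplicate to eight half-log concentrations up to 100 uM in 0.5% DMSO. CYP4A22 mRNA quantified by TaqMan qRT-PCR, normalized to ACTB, GAPDH and POLR2A; bidirectional fit versus DMSO.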

[8] = read-out: Cytochrome P450 7A1 (Homo sapiens) (UniProt P22680); assay: LTEA_HepaRG_CYP7A1: Life Technologies and Expression Analysis (LTEA) Assay for Cytochrome P450 7A1 (CYP7A1) using HepaRG (AID 2283496)
Outline: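 HepaRG, 48 h exposure, 8-pt half-log series from 100 uM, 0.5% DMSO vehicle, duplicates. Readout: TaqMan qRT-PCR mRNA vs three housekeeping genes; bidirectional curve fit against DMSO baseline.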

[9] = read-out: Glutathione S-Transferase (GSTA2), GSTA2 (gene 2939); assay: LTEA_HepaRG_GSTA2: Life Technologies and Expression Analysis (LTEA) Assay for Glutathione S-Transferase (GSTA2) using HepaRG (AID 2283497)
Outline: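 Oxidative-stress marker GSTA2 is quantified by TaqMan qRT-PCR in HepaRG cultures treated 48 h across an eight-point range to 100 uM. Expression is normalized to endogenous controls and compared with 0.5% DMSO vehicle.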

[10] = read-out: Glutamate-cysteine ligase catalytic (GCLC), GCLC (gene 2729); assay: LTEA_HepaRG_GCLC: Life Technologies and Expression Analysis (LTEA) Assay for Glutamate-cysteine ligase catalytic (GCLC) using HepaRG (AID 2283498)
Outline: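 Oxidative-stress marker GCLC is measured as mRNA change in human HepaRG liver cells after 48 h chemical treatment in 0.5% DMSO, eight concentrations from 100 uM. Activity is fitted bidirectionally against vehicle.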

[11] = read-out: growth arrest and DNA damage 45 (GADD45G), GADD45G (gene 10912); assay: LTEA_HepaRG_GADD45G: Life Technologies and Expression Analysis (LTEA) Assay for growth arrest and DNA damage 45 (GADD45G) using HepaRG (AID 2283499)
Outline: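 Differentiated human HepaRG cells, 48 h post-plating, exposed 48 h in serum-free induction medium to 8 half-log concentrations (top 100 uM, 0.5% DMSO) in duplicate. GADD45G mRNA measured by Fluidigm TaqMan qRT-PCR, normalized to ACTB, GAPDH, POLR2A; bidirectional fit versus DMSO.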

[12] = read-out: Glutathione S-transferase M3 (GSTM3), GSTM3 (gene 2947); assay: LTEA_HepaRG_GSTM3: Life Technologies and Expression Analysis (LTEA) Assay for Glutathione S-transferase M3 (GSTM3) using HepaRG (AID 2283501)
Outline: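 Differentiated human HepaRG cells were exposed in duplicate for 48 h in serum-free induction medium, 8 points from 100 uM top in half-log steps, 0.5% DMSO. GSTM3 mRNA was measured by TaqMan qRT-PCR, normalized to ACTB, GAPDH and POLR2A; bidirectional fit versus DMSO.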

[13] = read-out: Heat shock 70 kDa protein 1 (HSPA1A), gene 3303; assay: LTEA_HepaRG_HSPA1A: Life Technologies and Expression Analysis (LTEA) Assay for Heat shock 70 kDa protein 1 (HSPA1A) using HepaRG (AID 2283502)
Outline: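 HSPA1A expression measured by qRT-PCR with ACTB/GAPDH/POLR2A normalization; curves fitted in both directions relative to DMSO vehicle. Exposure: 48 h in HepaRG cells, duplicate 8-point half-log series from 100 uM, 0.5% DMSO, serum-free induction medium.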

[14] = read-out: Hypoxia-inducible factor 1-alpha (Homo sapiens) (UniProt Q16665); assay: LTEA_HepaRG_HIF1A: Life Technologies and Expression Analysis (LTEA) Assay for Hypoxia-inducible factor 1 (HIF1A) Trancription factor using HepaRG (AID 2283503)
Outline: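 HIF1A transcript level read by qRT-PCR (ACTB, GAPDH, POLR2A normalization) after 48 h chemical exposure of HepaRG cultures. Eight half-log concentrations, top 100 uM, 0.5% DMSO vehicle, duplicates; bidirectional curve fit against DMSO baseline.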

[15] = read-out: 3-Hydroxy-3-Methylglutaryl-CoA Synthase 2 (HMGCS2), HMGCS2 (gene 3158); assay: LTEA_HepaRG_HMGCS2: Life Technologies and Expression Analysis (LTEA) Assay for 3-Hydroxy-3-Methylglutaryl-CoA Synthase 2 (HMGCS2) using HepaRG (AID 2283504)
Outline: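 Human HepaRG cells in serum-free induction medium were exposed in duplicate for 48 h to 8-point half-log series from 100 uM top in 0.5% DMSO. HMGCS2 mRNA measured by TaqMan qRT-PCR, normalised to ACTB, GAPDH, POLR2A; bidirectional fit versus DMSO.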

HGF (gene 3082) = assay: LTEA_HepaRG_HGF: Life Technologies and Expression Analysis (LTEA) Assay for Hepatocyte Growth Facto (HGF) using HepaRG (AID 2283505)
Outline: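 Differentiated HepaRG cells in serum-free induction medium exposed 48 h in duplicate, 8 half-log concentrations from 100 uM in 0.5% DMSO. HGF mRNA by qRT-PCR, normalised to ACTB, GAPDH, POLR2A; bidirectional fitting.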

[16] = read-out: Cytochrome P450 3A7 (Homo sapiens) (UniProt P24462); assay: LTEA_HepaRG_CYP3A7: Life Technologies and Expression Analysis (LTEA) Assay for CYP3A7 using HepaRG (AID 2283492)
Outline: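 Differentiated HepaRG cells in serum-free induction medium exposed 48 h in duplicate to 8-point half-log series from 100 uM top in 0.5% DMSO. CYP3A7 mRNA by qRT-PCR, normalized to ACTB/GAPDH/POLR2A, bidirectional fit versus DMSO.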

[17] = read-out: Glutamate-cysteine ligase regulatory (GCLM), GCLM (gene 2730); assay: LTEA_HepaRG_GCLM: Life Technologies and Expression Analysis (LTEA) Assay for Glutamate-cysteine ligase regulatory (GCLM) using HepaRG (AID 2283500)
Outline: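 GCLM expression quantified by qRT-PCR, normalized to three housekeeping genes, after 48 h chemical treatment of HepaRG cells in duplicate at 8 concentrations (top 100 uM, half-log steps, 0.5% DMSO). Changes fitted both directions against vehicle.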

Measured: AC50

Cytochrome P450 3A4 (Homo sapiens), sequence (P08684 whole entry, looked up): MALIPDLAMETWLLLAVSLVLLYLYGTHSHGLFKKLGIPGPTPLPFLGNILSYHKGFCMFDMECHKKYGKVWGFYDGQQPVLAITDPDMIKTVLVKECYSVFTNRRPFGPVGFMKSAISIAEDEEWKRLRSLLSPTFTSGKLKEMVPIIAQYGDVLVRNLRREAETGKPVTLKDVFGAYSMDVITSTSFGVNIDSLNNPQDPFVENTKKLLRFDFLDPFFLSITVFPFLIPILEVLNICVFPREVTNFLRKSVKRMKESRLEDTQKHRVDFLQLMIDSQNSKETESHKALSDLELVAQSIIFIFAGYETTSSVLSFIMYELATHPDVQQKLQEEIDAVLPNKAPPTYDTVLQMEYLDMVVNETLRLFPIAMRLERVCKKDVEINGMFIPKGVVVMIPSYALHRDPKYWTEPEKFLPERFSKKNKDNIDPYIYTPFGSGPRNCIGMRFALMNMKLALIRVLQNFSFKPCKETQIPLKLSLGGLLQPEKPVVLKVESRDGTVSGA
Hypoxia-inducible factor 1-alpha (Homo sapiens), sequence (Q16665 whole entry, looked up): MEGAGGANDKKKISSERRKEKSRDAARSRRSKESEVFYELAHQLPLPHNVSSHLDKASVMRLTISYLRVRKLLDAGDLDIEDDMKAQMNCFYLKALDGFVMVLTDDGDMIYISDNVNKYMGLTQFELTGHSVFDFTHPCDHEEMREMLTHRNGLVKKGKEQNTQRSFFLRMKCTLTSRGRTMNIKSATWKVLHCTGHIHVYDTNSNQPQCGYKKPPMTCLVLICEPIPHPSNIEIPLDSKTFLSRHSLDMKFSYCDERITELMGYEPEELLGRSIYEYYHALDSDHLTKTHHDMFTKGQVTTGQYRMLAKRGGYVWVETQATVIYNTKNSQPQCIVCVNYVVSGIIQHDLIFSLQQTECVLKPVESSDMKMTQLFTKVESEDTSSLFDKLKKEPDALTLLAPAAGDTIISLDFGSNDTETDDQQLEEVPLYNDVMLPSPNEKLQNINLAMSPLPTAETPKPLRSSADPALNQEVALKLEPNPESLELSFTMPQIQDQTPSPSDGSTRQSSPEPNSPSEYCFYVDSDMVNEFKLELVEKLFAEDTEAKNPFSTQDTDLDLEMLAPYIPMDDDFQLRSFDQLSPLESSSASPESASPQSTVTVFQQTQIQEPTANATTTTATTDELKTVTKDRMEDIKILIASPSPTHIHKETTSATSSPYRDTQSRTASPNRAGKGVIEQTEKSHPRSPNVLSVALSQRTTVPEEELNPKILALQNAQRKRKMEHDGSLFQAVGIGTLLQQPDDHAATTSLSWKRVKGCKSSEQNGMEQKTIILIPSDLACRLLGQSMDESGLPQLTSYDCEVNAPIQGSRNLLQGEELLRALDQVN
Cytochrome P450 3A7 (Homo sapiens), sequence (P24462 whole entry, looked up): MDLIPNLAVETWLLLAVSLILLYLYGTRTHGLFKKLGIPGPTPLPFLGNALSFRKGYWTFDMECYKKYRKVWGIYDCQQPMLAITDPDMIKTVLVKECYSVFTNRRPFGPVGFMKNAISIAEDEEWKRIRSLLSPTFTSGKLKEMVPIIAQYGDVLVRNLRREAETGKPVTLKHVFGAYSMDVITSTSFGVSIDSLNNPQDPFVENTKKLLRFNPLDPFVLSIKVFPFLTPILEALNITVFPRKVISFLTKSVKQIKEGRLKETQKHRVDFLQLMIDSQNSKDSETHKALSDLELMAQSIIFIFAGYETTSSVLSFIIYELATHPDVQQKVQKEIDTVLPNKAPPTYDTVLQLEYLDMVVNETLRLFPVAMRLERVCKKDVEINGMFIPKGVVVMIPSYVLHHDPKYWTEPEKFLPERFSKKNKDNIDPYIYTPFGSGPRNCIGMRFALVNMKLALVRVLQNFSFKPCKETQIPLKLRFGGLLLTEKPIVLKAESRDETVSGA

CCCCCCCCCC[N+](C)(C)CCCCCCCCCC
active: CYP4A11 (gene 1579) 26.3 µM | [1] 63.1 µM | [2] 74 µM | [4] 94.6 µM | [5] 80.9 µM | [7] 25.5 µM | [9] 74.5 µM | [10] 83.7 µM | [11] 83.7 µM | [14] 82.7 µM | [15] 77.4 µM | HGF (gene 3082) 50 µM
inactive: [3] | CYP3A5 (gene 1577) | [6] | [8] | [12] | [13]

CCC(C)(c1ccc(O)cc1)c1ccc(O)cc1
active: [8] 50 µM
inactive: all other assays above

Cc1ccccc1O
not listed: CYP4A11 (gene 1579) | [17]
inactive: all other assays above

N#Cc1ccc(N(CC(N)=O)CC(F)(F)F)cc1C(F)(F)F
active: [6] 2.3 µM | [8] 0.622 µM
not listed: [16] | [17]
inactive: all other assays above

Oc1c(Cl)c(Cl)c(Cl)c(Cl)c1Cl
active: CYP4A11 (gene 1579) 4.37 µM | [1] 4.73 µM | [2] 11.7 µM | [3] 25.5 µM | [4] 8.53 µM | [5] 1.58 µM | CYP3A5 (gene 1577) 10.6 µM | [6] 2.35 µM | [7] 3.87 µM | [8] 3.88 µM | [9] 3.87 µM | [10] 1.97 µM | [11] 12.6 µM | [12] 4.88 µM | [13] 6.34 µM | [14] 5.16 µM | [15] 4.84 µM
inactive: HGF (gene 3082)
